Source: PubChem BioAssay AID588331 (National Center for Advancing Translational Sciences (NCATS), 2011)
Results filed as inconclusive are left out. Unmarked numbers belong to inactive results. The source made the active and inactive calls. Calls follow the shape of the dose curve; as a rule, active = well fitted inhibition curve with a large enough effect; inconclusive = small, poorly fitted or top-dose-only effect; inactive = flat fitted curve, though single readings scatter.

tested on: Trypanosoma brucei 6-phosphofructokinase (PFK); experiment: Confirmatory Assay to Find Inhibitors of T. brucei phosphofructokinase: High F6P; settings: Kinase-Glo luminescence; series mostly up to 57.5 µM; activity change, negative = inhibition: at the top concentration
From the text: Various species of the protozoan family Trypanosomatidae are responsible for a range of serious human diseases in tropical and subtropical areas of the world. […] Many of the disorders caused by trypanosomatids are fatal if left untreated, but most currently used drugs are inefficient and toxic. […] Oxidative metabolism involving the mitochondrial tricarboxylic acid cycle and oxidative phosphorylation are repressed in these parasites, and recent RNA interference (RNAi) experiments have shown that even partial depletion of certain individual glycolytic enzymes can lead to the death of cultured parasites. One such glycolytic enzyme, phosphofructokinase (PFK), catalyzes the formation of fructose-1,6-bisphosphate (F1,6BP) and ADP from fructose-6-phosphate (F6P) and ATP, and in many metabolic circumstances makes an important contribution to the control of flux through the glycolytic pathway. As a specific glycolytic target, PFK is particularly attractive as it catalyzes the first irreversible step in glycolysis, and structural and kinetic studies have shown very substantial and essential differences from corresponding host enzymes, allowing for the discovery of parasite-selective inhibitors. A luminescent secondary assay was also performed that used luciferase-based nucleotide detection (ADP-Glo, Promega) similar to the qHTS, but that alternatively used saturating concentrations (10x Km concentrations) of ATP or F6P to determine if inhibitor potencies were shifted due to particular substrate competition. […] NIH Molecular Libraries Probe Production Network [MLPCN] NIH Chemical Genomics Center [NCGC] Grant: 1 R03 MH092153-01 PI Name: Malcolm Walkinshaw, University of Edinburgh
Substrate buffer was dispensed into white, solid 1536-well plates at 3 uL/well in 0.1M triethanolamine (TEA) buffer, pH 8.0, containing final concentrations of 5 mM MgCl2 and 0.01% Tween20. Standard substrate buffer contained 0.5 mM fructose-6-phosphate (F6P) and 0.1 mM ATP, high ATP substrate buffer contained 0.5 mM fructose-6-phosphate (F6P) and 1mM ATP, high F6P substrate buffer contained 5mM fructose-6-phosphate (F6P) and 0.1 mM ATP, and high ATP/F6P buffer contained 5 mM fructose-6-phosphate (F6P) and 1 mM ATP. Then, 23 nl of compounds or DMSO were delivered to each well using a pin tool. One uL of T. brucei PFK (0.1 M TEA, 0.01% Tween20, 0.1% bovine serum albumin (BSA) and 1.25 nM PFK, final concentrations) was then dispensed, and plates were incubated at room temperature for 45 min. The luminescent detection reagent, Kinase-Glo Plus (Promega), was then added at 2ul/well and incubated for ten minutes at room temperature. The plates were measured on a ViewLux plate reader for luminescent signal using a clear filter with a one second exposure. The %Activity was determined from the corrected luminescence values. 1x (1.25nM) and 0x PFK enzyme controls (untreated) were included to normalize %Activity of identified inhibitors; 0x enzyme values corresponded to 100%Activity (full inhibition), while 1x PFK enzyme values were used to normalize 0% Activity (no inhibition).

| Compound | activity change, negative = inhibition | Potency |
| --- | --- | --- |
| Cc1cc(NS(=O)(=O)C2CCN(C(=O)Cc3ccc(Cl)c(Cl)c3)CC2)no1 | -0.566% |  |
| Cc1cc(NS(=O)(=O)c2ccc(NS(=O)(=O)Cc3ccc(Cl)c(Cl)c3)cc2)no1 | 7.09% |  |
| O=C(Cc1ccc(Cl)c(Cl)c1)Nc1ccc(S(=O)(=O)Nc2cccc(O)c2)cc1 |  | 14.6 µM (active) |
| Cc1cc(NS(=O)(=O)c2ccc(NC(=O)C(C)(C)c3ccc(Cl)c(Cl)c3)cc2)no1 | -0.0491% |  |
| Cc1cc(N[S+](=O)([O-])c2ccc(NC(=O)Cc3ccc(Cl)nc3)cc2)no1 | -2.67% |  |
| O=C(Cc1ccc(Cl)c(Cl)c1)Nc1ccc(S(=O)(=O)Nc2cncnc2)cc1 |  | 9.19 µM (active) |
| O=C(Cc1ccc(Cl)c(Cl)c1)Nc1ccc(S(=O)(=O)Nc2ccon2)cc1 |  | 2.06 µM (active) |
| Cc1cc(NS(=O)(=O)c2ccc(NC(=O)Cc3ccccc3)cc2)no1 | -9.12% |  |
| Cc1cc(NS(=O)(=O)c2ccc(NC(=O)Cc3ccc(Cl)c(Cl)c3)cc2)on1 |  | 3.26 µM (active) |
| Cc1cc(N[S+](=O)([O-])c2ccc3cc(NC(=O)Cc4ccc(Cl)c(Cl)c4)ccc3c2)no1 |  | 36.6 µM (active) |
| Cc1cc(NS(=O)(=O)CCNC(=O)Cc2ccc(Cl)c(Cl)c2)no1 | 4.19% |  |
| COc1ccc(CC(=O)Nc2ccc(S(=O)(=O)Nc3cc(C)on3)cc2)cc1C | 1.36% |  |
| Cc1cc(NS(=O)(=O)Cc2ccc(NC(=O)Cc3ccc(Cl)c(Cl)c3)cc2)no1 |  | 16.3 µM (active) |
| COc1ccc(CC(=O)Nc2ccc(S(=O)(=O)Nc3cc(C)on3)cc2)cc1OC | 4.52% |  |
| O=C(Cc1ccc(Cl)c(Cl)c1)Nc1ccc(S(=O)(=O)O)cc1 |  | 5.17 µM (active) |
| Cc1cc(NS(=O)(=O)c2ccc(NC(=O)Cc3ccc(Cl)cc3)cc2)no1 |  | 20.6 µM (active) |

| Compound | activity change, negative = inhibition | Potency |
| --- | --- | --- |
| Cc1cc(NC(=O)c2csc(NC(=O)Cc3ccc(Cl)c(Cl)c3)n2)no1 | 2.82% |  |
| O=C(Cc1ccc(Cl)c(Cl)c1)Nc1ccc(S(=O)(=O)Nc2ccn[nH]2)cc1 |  | 5.8 µM (active) |
| Cc1cc(NS(=O)(=O)c2ccc(C(=O)NCc3ccc(Cl)c(Cl)c3)cc2)no1 |  | 25.9 µM (active) |
| O=C(Cc1ccc(Cl)c(Cl)c1)Nc1ccc(S(=O)(=O)Nc2cccc(C(=O)O)c2)cc1 |  | 4.61 µM (active) |
| Cc1cc(NS(=O)(=O)c2ccc(NC(=O)c3ccc(Cl)c(Cl)c3)cc2)no1 | -3.99% |  |
| O=C(Cc1ccc(Cl)c(Cl)c1)Nc1ccc(S(=O)(=O)Nc2ccc(C(=O)O)cc2)cc1 |  | 4.11 µM (active) |
| Cc1cc(NS(=O)(=O)c2ccc(NC(=O)Cc3ccc(Cl)c(F)c3)cc2)no1 |  | 8.19 µM (active) |
| Cc1cc(NS(=O)(=O)c2ccc(NC(=O)Cc3ccc(Cl)c(Cl)c3)cc2)n(C)n1 |  | 13 µM (active) |
| CCOC(=O)c1cccc(NS(=O)(=O)c2ccc(NC(=O)Cc3ccc(Cl)c(Cl)c3)cc2)c1 | 6.32% |  |
| Cc1cc(NS(=O)(=O)c2ccc(NC(=O)Cc3ccc(Cl)c(C(F)(F)F)c3)cc2)no1 |  | 5.8 µM (active) |
| Cc1cc(NS(=O)(=O)c2ccc(N(C)C(=O)Cc3ccc(Cl)c(Cl)c3)cc2)no1 |  | 10.3 µM (active) |
| Cc1cc(N(C)S(=O)(=O)c2ccc(NC(=O)Cc3ccc(Cl)c(Cl)c3)cc2)no1 |  | 16.3 µM (active) |
| Cc1cc(NS(=O)(=O)c2ccc(NC(=O)Cc3ccc(C)c(C)c3)cc2)no1 | -3.32% |  |
| Cc1cc(NC(=O)c2ccc(NC(=O)Cc3ccc(Cl)c(Cl)c3)cc2)no1 | 3.41% |  |
| Cc1cc(NS(=O)(=O)c2ccc(NC(=O)Cc3ccc(Cl)c(Cl)c3)cc2)no1 |  | 3.66 µM (active) |
